The values that follow come from article PMC4336329 (PLoS ONE, 2015).

The structures appear in SMILES notation. The campaign covered roughly 310,000 compounds. About 14,000 (4.5%) showed an effect of 50% or more. The effect is printed as a negative number. The list comes from a sample in which strong results are over-represented; it also holds similar structures and randomly drawn compounds.
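Note: peak tail current of the secondary pulse compared with the same well before compound.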

In this assay the target is human ether-à-go-go-related gene (hERG) potassium channel (human, UniProt Q12809). The experiment in a line: primary screen, population patch clamp on CHO cells stably expressing hERG; higher = less effect of the substance.
human ether-à-go-go-related gene (hERG) potassium channel, sequence (Q12809 whole entry, looked up): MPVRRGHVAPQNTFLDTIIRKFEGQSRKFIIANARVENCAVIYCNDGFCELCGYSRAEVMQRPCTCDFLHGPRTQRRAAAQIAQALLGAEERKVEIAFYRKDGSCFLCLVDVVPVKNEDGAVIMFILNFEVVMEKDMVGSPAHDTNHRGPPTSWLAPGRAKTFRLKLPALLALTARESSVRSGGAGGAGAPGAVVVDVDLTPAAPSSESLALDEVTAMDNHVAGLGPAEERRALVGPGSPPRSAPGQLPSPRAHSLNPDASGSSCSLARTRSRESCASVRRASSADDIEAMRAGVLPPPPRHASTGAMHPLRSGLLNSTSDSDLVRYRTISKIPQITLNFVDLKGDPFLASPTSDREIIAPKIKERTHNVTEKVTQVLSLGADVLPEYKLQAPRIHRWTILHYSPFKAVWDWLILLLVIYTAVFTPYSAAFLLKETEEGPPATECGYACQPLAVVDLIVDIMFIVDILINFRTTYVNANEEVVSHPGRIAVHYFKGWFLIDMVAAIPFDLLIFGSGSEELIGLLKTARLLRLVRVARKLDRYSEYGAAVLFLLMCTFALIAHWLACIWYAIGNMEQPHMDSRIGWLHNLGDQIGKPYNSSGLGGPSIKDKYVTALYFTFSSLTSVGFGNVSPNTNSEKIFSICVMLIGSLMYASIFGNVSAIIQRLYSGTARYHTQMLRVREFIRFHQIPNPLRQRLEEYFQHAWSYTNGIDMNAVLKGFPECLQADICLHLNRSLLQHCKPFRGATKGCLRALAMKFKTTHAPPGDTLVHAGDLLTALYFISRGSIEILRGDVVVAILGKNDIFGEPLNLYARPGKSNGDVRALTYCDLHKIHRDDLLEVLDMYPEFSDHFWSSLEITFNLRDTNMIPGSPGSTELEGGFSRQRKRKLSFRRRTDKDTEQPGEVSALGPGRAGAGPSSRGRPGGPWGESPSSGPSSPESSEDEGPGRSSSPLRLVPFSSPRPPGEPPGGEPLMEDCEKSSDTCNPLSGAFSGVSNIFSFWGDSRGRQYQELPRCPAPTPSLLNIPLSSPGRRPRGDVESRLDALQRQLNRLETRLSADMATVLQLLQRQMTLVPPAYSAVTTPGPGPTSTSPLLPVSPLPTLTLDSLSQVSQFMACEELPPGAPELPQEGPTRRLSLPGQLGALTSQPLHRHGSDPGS
In the case of `CCCOc1ccc(-c2c(C(=O)N/N=C/c3ccccc3)nnn2-c2nonc2N)cc1`, the “hERG current change (%, negative = inhibition) at 10uM” value came to 4.98%.

On to `Cc1cccc(CSc2nc3ccncc3n2CC(=O)Nc2cc(C)cc(C)c2)c1`, for which the “hERG current change (%, negative = inhibition) at 10uM” value is 9.09%.

For the compound `COc1ccc(/C=N/n2c(-c3cc(C)[nH]n3)n[nH]c2=S)cc1OC`, the “hERG current change (%, negative = inhibition) at 10uM” value is 18.6%.

With `O=C(CCc1ccccc1)N1CCN(c2ccccc2F)CC1`, the “hERG current change (%, negative = inhibition) at 10uM” value is listed as 15.9%.

As to `O=C(Nc1cccc(S(=O)(=O)N2CCCCC2)c1)C1CCN(C(=O)c2ccc(Cl)cc2)CC1`, the “hERG current change (%, negative = inhibition) at 10uM” value is -31.7%.

In the case of `COc1cc(Cl)c(C)cc1NC(=O)CCCn1c(=O)oc2ccccc21`, the “hERG current change (%, negative = inhibition) at 10uM” value was -58.7%.

With `CC1(C)CC(=O)C(C=NCC(N)=O)=C(O)C1`, the “hERG current change (%, negative = inhibition) at 10uM” value came out at -19.5%.

With `COC(=O)CCC(=O)NNC(=O)CCC(=O)Nc1cccc(Cl)c1C`, the “hERG current change (%, negative = inhibition) at 10uM” value is recorded as 6.61%.

On to `O=C1Nc2ccc(S(=O)(=O)N3CCCC3)c3cccc1c23`, for which the “hERG current change (%, negative = inhibition) at 10uM” value is -7.57%.

For the compound `COc1ccc(-c2c(C#Cc3ccsc3)c3ccccc3n2C)cc1`, the “hERG current change (%, negative = inhibition) at 10uM” value is reported as -6.31%.

As for `CCc1ccccc1NC(=O)CN1CCC(NC(=O)COC)CC1.Cl`, the “hERG current change (%, negative = inhibition) at 10uM” value came out at 13.4%.

Regarding `CCCc1cc(=O)n2nc(N3CCC(C(=O)NCc4ccc(C)o4)CC3)sc2n1`, the “hERG current change (%, negative = inhibition) at 10uM” value is listed as -61.6%.

For `CC(=O)NC1=NN(C(C)=O)C(C)(c2ccco2)S1` (stereo not drawn), the “hERG current change (%, negative = inhibition) at 10uM” value is listed as 14.6%.

With `Cc1ccc(C)c(S(=O)(=O)N2CCN(CC(=O)Nc3ccc([N+](=O)[O-])cc3)CC2)c1`, the “hERG current change (%, negative = inhibition) at 10uM” value is given as -40.7%.

Regarding `COC(=O)N1C(=O)[C@](c2ccccc2)(C(C)C)N1C(=O)OC`, the “hERG current change (%, negative = inhibition) at 10uM” value is given as 12.2%.

For the compound `CSC(=NC#N)N1CCN(c2ccc(Cl)cc2)CC1`, the “hERG current change (%, negative = inhibition) at 10uM” value worked out at -38.3%.

Regarding `COc1ccc([C@H]2CC(=O)C=C(/C=C/c3ccc(Cl)cc3)C2)cc1`, the “hERG current change (%, negative = inhibition) at 10uM” value was 12.8%.

Regarding `Fc1ccc(C2CC(c3ccc(F)cc3)n3ncnc3N2)cc1` (stereo not drawn), the “hERG current change (%, negative = inhibition) at 10uM” value is listed as -60%.

`CS(=O)(=O)Nc1ccc(C(=O)N2CCCC2)cc1`: the “hERG current change (%, negative = inhibition) at 10uM” value amounted to -7.75%.

Regarding `COc1cccc(-c2csc(N3CCN(Cc4ccccc4)CC3)n2)c1`, the “hERG current change (%, negative = inhibition) at 10uM” value worked out at 0.166%.

On to `CCC1CCCCN1CCCNC(=O)C1CCC(CNS(=O)(=O)c2c(C)cc(C)cc2C)CC1` (stereo not drawn), for which the “hERG current change (%, negative = inhibition) at 10uM” value is -68.3%.

For `COc1ccc(CC(=O)NCc2nnc(SCC(=O)Nc3ccc(OC)cc3)n2C)cc1`, the “hERG current change (%, negative = inhibition) at 10uM” value was 4.08%.

`CSc1ccccc1C(=O)N1CCCCC1`: the “hERG current change (%, negative = inhibition) at 10uM” value was -9.98%.

`Cc1ccc(/C=N/NC(=O)CSc2nc3ccccc3n2C)s1`: the “hERG current change (%, negative = inhibition) at 10uM” value was -17.4%.

For the compound `Cc1ccccc1CSc1ccc2nnc(-c3ccccn3)n2n1`, the “hERG current change (%, negative = inhibition) at 10uM” value is given as -81.6%.

As to `CS(=O)(=O)Nc1ccc(C2=NN(C(=O)c3ccco3)C(c3ccccc3)C2)cc1` (stereo not drawn), the “hERG current change (%, negative = inhibition) at 10uM” value is given as -77.6%.

`Cc1cc(C)cc(NC(=O)C(=O)NCCc2c[nH]c3ccccc23)c1`: the “hERG current change (%, negative = inhibition) at 10uM” value came out at 14.9%.

As to `CCCCCN(C(=O)CCC(=O)OCC(=O)N(CC#N)c1ccccc1)c1c(N)n(CCCC)c(=O)[nH]c1=O`, the “hERG current change (%, negative = inhibition) at 10uM” value was -0.196%.

For `CCOC(=O)N1CCN(S(=O)(=O)c2ccc(C(=O)N(CCN(C)C)c3nc4c(C)cccc4s3)cc2)CC1.Cl`, the “hERG current change (%, negative = inhibition) at 10uM” value is on record as -37.5%.

Take `Cc1ccc(OCC(=O)N2CCN(CC3CC4C=CC3C4)CC2)cc1.O=C(O)C(=O)O` (stereo not drawn): the “hERG current change (%, negative = inhibition) at 10uM” value is listed as -24.3%.

Consider `Fc1ccc2nc(Nc3nc4c(s3)CCCC4)sc2c1`, for which the “hERG current change (%, negative = inhibition) at 10uM” value was 3.62%.

Turning to `COc1ccc(CCn2c(SCCN3CCCCC3)nc3ccccc3c2=O)cc1OC`, the “hERG current change (%, negative = inhibition) at 10uM” value is -53.3%.

Take `COc1ccc(N2C(=O)C3CCCN3C2c2cccc(C)c2)cc1Cl` (stereo not drawn): the “hERG current change (%, negative = inhibition) at 10uM” value is on record as -31.3%.

Turning to `CCOC(=O)N1CCN(S(=O)(=O)c2ccc(C(=O)N(CCN(C)C)c3nc4ccc(Cl)cc4s3)cc2)CC1.Cl`, the “hERG current change (%, negative = inhibition) at 10uM” value is -28.5%.

Regarding `C[C@H](NS(=O)(=O)c1ccc2c(c1)OCCCO2)C(=O)N1CCN(Cc2ccc(C#N)cc2)CC1`, the “hERG current change (%, negative = inhibition) at 10uM” value is listed as -61.1%.

Turning to `CC(Cc1cnccn1)NCc1c(C(=O)N2CCCCCCC2)nc2ccc(Cl)cn12` (stereo not drawn), the “hERG current change (%, negative = inhibition) at 10uM” value was found to be -12.8%.

For the compound `CN(C)c1ccc(S(=O)(=O)N2CCCCC2)cc1NC(=O)CN1C(=O)NC2(CCCC2)C1=O`, the “hERG current change (%, negative = inhibition) at 10uM” value is 8.25%.

Regarding `Cc1cccc2nc(CSc3nnnn3-c3ccccc3)cn12`, the “hERG current change (%, negative = inhibition) at 10uM” value is -41.5%.

As for `COC(=O)c1c(NC(=O)c2ccco2)sc(C)c1C`, the “hERG current change (%, negative = inhibition) at 10uM” value is on record as 18.1%.

For the compound `CN1CCN(C(=O)C2CCN(S(=O)(=O)c3ccc(F)cc3)CC2)CC1`, the “hERG current change (%, negative = inhibition) at 10uM” value is listed as 5.18%.

Consider `CCCCN(C)C(=O)c1nc2ccccn2c1CN1CCC[C@H]1CO`, for which the “hERG current change (%, negative = inhibition) at 10uM” value is 3.21%.

In the case of `COc1cc(OC)c2c(C)cc(=O)oc2c1C(CCN1CCN(c2ccccc2)CC1)c1ccc2c(c1)OCO2` (stereo not drawn), the “hERG current change (%, negative = inhibition) at 10uM” value is given as -11.1%.

Take `Cc1ccc(CNC(=O)c2ccccc2NC(=O)CN2CCN(C)CC2)cc1`: the “hERG current change (%, negative = inhibition) at 10uM” value is -59.2%.

In the case of `NC(N)=Nc1ccc2[nH]c3c(c2c1)C[C@@]1(O)[C@H]2Cc4ccc(O)c5c4[C@@]1(CCN2CC1CC1)[C@H]3O5.O=C(O)C(F)(F)F`, the “hERG current change (%, negative = inhibition) at 10uM” value was 6.85%.

In the case of `COc1ccc(N(CC(=O)NC2CC3CCC2C3)S(=O)(=O)c2ccccc2)cc1Cl` (stereo not drawn), the “hERG current change (%, negative = inhibition) at 10uM” value was determined as -19.4%.
